# According to the supplement of paper PMC9492666:
# Tests used:
# HCC1937 = assay: relative cell viability, compound + RSL3, vs DMSO (fraction of DMSO control); higher = less growth inhibition; conditions: 72 h
# MDA-MB-231 = assay: as above; conditions: 72 h
# 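Further: breast cancer cell viability read out with the CCK-8 kit after co-treatment of each compound with the ferroptosis inducer RSL3.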
smiles,measurement,setting,value
CCC(=O)O[C@]1(C(=O)CCl)[C@@H](C)C[C@H]2[C@@H]3C[C@H](F)C4=CC(=O)C=C[C@]4(C)[C@@]3(F)[C@@H](O)C[C@@]21C [Halobetasol Propionate] + COC(=O)c1ccc([C@H]2c3[nH]c4ccccc4c3C[C@H](C(=O)OC)N2C(=O)CCl)cc1 [RSL3],relative cell viability,HCC1937,0.393
same,relative cell viability,MDA-MB-231,0.592
COc1ccc(-c2cc(=O)c3c(O)c(OC)c(OC)c(OC)c3o2)cc1OC + COC(=O)c1ccc([C@H]2c3[nH]c4ccccc4c3C[C@H](C(=O)OC)N2C(=O)CCl)cc1 [RSL3],relative cell viability,HCC1937,0.343
same,relative cell viability,MDA-MB-231,0.501
COc1ccc(CN2CCC(c3ccc4nc(C(=O)N5CCN(Cc6ccc(C(F)(F)F)cc6)CC5)[nH]c4c3)CC2)cn1 + COC(=O)c1ccc([C@H]2c3[nH]c4ccccc4c3C[C@H](C(=O)OC)N2C(=O)CCl)cc1 [RSL3],relative cell viability,HCC1937,0.351
same,relative cell viability,MDA-MB-231,0.562
O=C(c1c2ccccc2cc2ccccc12)N1CCC(N2CCC[C@@H](C(=O)N3CCOCC3)C2)CC1 + COC(=O)c1ccc([C@H]2c3[nH]c4ccccc4c3C[C@H](C(=O)OC)N2C(=O)CCl)cc1 [RSL3],relative cell viability,HCC1937,0.352
same,relative cell viability,MDA-MB-231,0.366
CCCc1cc(-c2nc(-c3ccc(NS(C)(=O)=O)cc3)cs2)ccn1 + COC(=O)c1ccc([C@H]2c3[nH]c4ccccc4c3C[C@H](C(=O)OC)N2C(=O)CCl)cc1 [RSL3],relative cell viability,HCC1937,0.322
same,relative cell viability,MDA-MB-231,0.551
Cc1cc([N+](=O)[O-])ccc1NS(=O)(=O)c1cc(Cl)ccc1Cl + COC(=O)c1ccc([C@H]2c3[nH]c4ccccc4c3C[C@H](C(=O)OC)N2C(=O)CCl)cc1 [RSL3],relative cell viability,HCC1937,0.264
same,relative cell viability,MDA-MB-231,0.515
Cc1c(C(=O)Nc2ccc(CO)cc2)nnn1Cc1ccc(Cl)c(Cl)c1 + COC(=O)c1ccc([C@H]2c3[nH]c4ccccc4c3C[C@H](C(=O)OC)N2C(=O)CCl)cc1 [RSL3],relative cell viability,HCC1937,0.406
same,relative cell viability,MDA-MB-231,0.573
CCCCCCCCCCOc1ccc(C(=O)Nc2cc(C(=O)NCCCC)ccc2SC)cc1 + COC(=O)c1ccc([C@H]2c3[nH]c4ccccc4c3C[C@H](C(=O)OC)N2C(=O)CCl)cc1 [RSL3],relative cell viability,HCC1937,0.408
same,relative cell viability,MDA-MB-231,0.421
Cc1ccc(CN(CC(O)COc2cccc3[nH]ccc23)C(C)(C)C)cc1 (stereo not given) + COC(=O)c1ccc([C@H]2c3[nH]c4ccccc4c3C[C@H](C(=O)OC)N2C(=O)CCl)cc1 [RSL3],relative cell viability,HCC1937,0.357
same,relative cell viability,MDA-MB-231,0.804
O=C(O)c1c[nH]c2cc(Cl)c(-c3ccc(C4(O)CCC4)cc3)cc12 + COC(=O)c1ccc([C@H]2c3[nH]c4ccccc4c3C[C@H](C(=O)OC)N2C(=O)CCl)cc1 [RSL3],relative cell viability,HCC1937,0.572
same,relative cell viability,MDA-MB-231,0.572
COc1cc(N2CCN(C)CC2)ccc1Nc1ncc2c(n1)N(C)c1ccccc1C(=O)N2 + COC(=O)c1ccc([C@H]2c3[nH]c4ccccc4c3C[C@H](C(=O)OC)N2C(=O)CCl)cc1 [RSL3],relative cell viability,HCC1937,0.213
same,relative cell viability,MDA-MB-231,0.375
CCN(CC)c1ccc(C=NNC(=O)c2ccncc2)c(O)c1 + COC(=O)c1ccc([C@H]2c3[nH]c4ccccc4c3C[C@H](C(=O)OC)N2C(=O)CCl)cc1 [RSL3],relative cell viability,HCC1937,0.265
same,relative cell viability,MDA-MB-231,0.611
Cc1cccc(Nc2cc(Cl)nc(SCC(=O)O)n2)c1C [Pirinixic Acid] + COC(=O)c1ccc([C@H]2c3[nH]c4ccccc4c3C[C@H](C(=O)OC)N2C(=O)CCl)cc1 [RSL3],relative cell viability,HCC1937,0.603
same,relative cell viability,MDA-MB-231,0.495
Cc1ccc(Oc2nc3cc(-c4ccc(-c5ccccc5)cc4)c(Cl)cc3[nH]2)cc1C(=O)O + COC(=O)c1ccc([C@H]2c3[nH]c4ccccc4c3C[C@H](C(=O)OC)N2C(=O)CCl)cc1 [RSL3],relative cell viability,HCC1937,0.538
same,relative cell viability,MDA-MB-231,0.6
COc1cc(C(C)=O)ccc1O [Acetovanillone] + COC(=O)c1ccc([C@H]2c3[nH]c4ccccc4c3C[C@H](C(=O)OC)N2C(=O)CCl)cc1 [RSL3],relative cell viability,HCC1937,0.389
same,relative cell viability,MDA-MB-231,0.594
